Compound activity (PubChem BioAssay)
Shown are actives, neighbours in structure and some others; about 19% of the full set was active somewhere.
TDP1 cell noCPT: qHTS for Inhibitors of human tyrosyl-DNA phosphodiesterase 1 (TDP1): qHTS in cells in absence of CPT | DT40 Tdp1-/- hTDP1 cells, no CPT, ATP luminescence, 48 h | Potency, µM (series often up to 46.2 µM), inactives show top-dose activity change, negative = growth inhibition, hits mostly inhibitors | actives 15% (n = 420,000); also: potency is read from the fitted curve at half-maximal effect; % is scaled to controls: 0 for no effect and ±100 for the full control effect; nearly all actives have a fitted effect of over 55% in size
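Seeded 400 DT40-hTDP1 cells/well (vehicle DMSO, no 20 nM CPT); pinned compounds; ≥48 hr at 37 °C; CellTiter-Glo luminescence as viability measure.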
TGFb SMAD3 inh: blocks TGF-b signaling. HepG2 CAGA-GFP TGF-b/SMAD3 reporter, GFP fluorescence, 18 h; TGF-beta stimulated, 500 pg/mL final. Potency, µM (highest dose often 46.1 µM), for the others: at the highest dose activity, negative = inhibition, hits mostly inhibitors. actives 1.2% (n = 410,000). AID 588855; also: potency is read from the fitted curve at half-maximal effect; % is scaled to controls: 0 for no effect and ±100 for the full control effect; nearly all actives have a fitted effect of over 65% in size
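TGF-beta reporter screen: HEPG2 CAGA-GFP, 1% FBS, 500 pg/mL TGF-beta final, 18 h; per-cell GFP summed per well; curves fitted and categorized by class.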
TDP1 cell CPT: growth inhibition of DT40 Tdp1-/-;hTDP1 cells with camptothecin (screen for TDP1 inhibitors); AID 686979; Potency, µM (top dose mostly 46.2 µM), inactives show at the top dose activity change, negative = growth inhibition, most hits filed as inhibitors; actives 12% (n = 420,000); chicken DT40 Tdp1-/-;hTDP1 cells + 20 nM CPT, ATP luminescence, 48 h; also: potency is read from the fitted curve at half-maximal effect; % is scaled to controls: 0 for no effect and ±100 for the full control effect; nearly all actives have a fitted effect of over 55% in size
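Chicken DT40 Tdp1-/- cells complemented with human TDP1, 400 cells/well, exposed to compounds plus 20 nM camptothecin for at least 48 h at 37 C; viability read as ATP content by CellTiter-Glo luminescence.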
IL-1B inflam inh: inflammasome signaling inhibition, IL-1 beta readout; THP-1 LPS/ATP IL-1B secretion, AlphaLISA, 16 h; hits give low values; activity change, % at 57.5 µM; actives 4.7% (n = 360,000); AID 743279; in the data active = activity change below about -50%; inconclusive = mostly about -30% to -49%; also: % is scaled to controls: 0 for no effect and ±100 for the full control effect
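THP-1 cells pretreated 1 hr with compounds (up to 57.5 uM final), then stimulated with LPS (250 ng/mL final) plus ATP (1.25 mM final); secreted IL-1B measured by AlphaLISA after 16 hr, decreased signal indicating inhibition.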
TDP1 block: inhibitors of human tyrosyl-DNA phosphodiesterase TDP1; Q9NUW8; recombinant TDP1, AlphaScreen DNA substrate cleavage; Potency, µM (series often up to 130 µM), for the others: at the highest dose activity change, negative = inhibition, most hits filed as inhibitors; actives 0.28% (n = 350,000); also: potency is read from the fitted curve at half-maximal effect; % is scaled to controls: 0 for no effect and ±100 for the full control effect; nearly all actives have a fitted effect of over 40% in size
Target sequence (Q9NUW8 whole entry, looked up): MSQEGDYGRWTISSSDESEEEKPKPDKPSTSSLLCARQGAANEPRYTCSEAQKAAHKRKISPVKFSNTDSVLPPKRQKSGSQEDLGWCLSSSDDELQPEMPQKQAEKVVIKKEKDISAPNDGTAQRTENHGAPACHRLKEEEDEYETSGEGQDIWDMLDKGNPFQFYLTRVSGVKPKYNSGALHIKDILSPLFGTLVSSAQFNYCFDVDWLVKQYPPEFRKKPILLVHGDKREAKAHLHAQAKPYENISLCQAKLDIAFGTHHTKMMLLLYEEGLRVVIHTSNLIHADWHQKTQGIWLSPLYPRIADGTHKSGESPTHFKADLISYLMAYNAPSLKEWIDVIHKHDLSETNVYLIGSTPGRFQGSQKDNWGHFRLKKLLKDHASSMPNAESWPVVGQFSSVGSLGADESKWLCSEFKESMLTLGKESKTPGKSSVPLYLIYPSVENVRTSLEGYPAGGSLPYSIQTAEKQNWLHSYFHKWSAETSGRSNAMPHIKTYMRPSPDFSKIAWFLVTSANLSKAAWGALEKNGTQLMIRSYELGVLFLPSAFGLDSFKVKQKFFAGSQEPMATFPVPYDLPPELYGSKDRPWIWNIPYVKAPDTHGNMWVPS
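Recombinant E. coli-expressed Tdp1 (1 nM) preincubated with compound 15 min at RT, then 5'-biotin/3'-phosphotyrosine-FITC DNA substrate (15 nM) added for 5 min. AlphaScreen beads (10 ug/ml) added, 10 min RT; tyrosine-FITC cleavage read as signal loss.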
HepG2 tox: counter-screen for TGF-b inhibitors: cytotoxicity in HepG2 cells; HepG2 CAGA-GFP viability, ATP luminescence, 18 h; Potency, µM (titrated, usually from 46.1 µM), for inactives: at the highest dose activity change, negative = cytotoxicity, hits mostly cytotoxic; actives 0.76% (n = 410,000); also: potency is read from the fitted curve at half-maximal effect
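HepG2 CAGA-GFP cells (1000/well, DMEM with 1% FBS) received compound, then TGF-beta at 500 pg/mL final, and were incubated 18 hours at 37 degrees C. Viability was read by CellTiter-Glo luminescence. Media-only wells were set as complete cell-killing and DMSO as no toxicity.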
The depositor's hits bear a star; ? = inconclusive; nt = not tested or not shown; [ ] = another dose, or the depositor's remark. Unless noted, calls follow the shape of the dose curve; as a rule, active = well fitted curve in the direction sought with a large enough effect; inconclusive = small, poorly fitted or top-dose-only effect, or another doubt; inactive = no such curve, though single readings can be large; an effect the other way counts as inactive or inconclusive.

SMILES	TDP1 cell noCPT	TGFb SMAD3 inh	TDP1 cell CPT	IL-1B inflam inh	TDP1 block	HepG2 tox
CC[C@H](C)[C@H]1O[C@]2(CC[C@@H]1C)C[C@@H]1C[C@@H](C/C=C(\C)[C@H](O[C@@H]3C[C@H](OC)[C@H](O[C@@H]4C[C@H](OC)[C@@H](O)[C@H](C)O4)[C@H](C)O3)[C@@H](C)/C=C/C=C3\CO[C@@H]4[C@H](O)C(C)=C[C@@H](C(=O)O1)[C@]34O)O2	nt	nt	nt	nt	8.5%	nt
Cc1ccc(Cn2c(C)c(C(=O)NCc3cccc(C(F)(F)F)c3)sc2=O)cc1	0.6%	-26.6%	-1.0%	-24.4	nt	-7.6%
Cc1ccc(S(=O)(=O)Nc2c(C)n(C)n(-c3ccccc3)c2=O)cc1C(=O)NCc1ccco1	?	4.1%	-81.6%	-10.0	nt	-1.2%
CC(=O)Oc1ccc(OC(C)=O)c(S(=O)(=O)c2ccc(C)c(C)c2)c1	-6.8%	-1.1%	-2.0%	18.5	nt	0.6%
Cc1ccc2c(c1)CN(CCNC(=O)c1cccc(Cn3cccn3)c1)CC(C)O2 (stereo not given)	-0.8%	nt	4.3%[9.04 µM]	nt	nt	nt
CCOC(=O)C1CCCN(C(=O)Cn2nc(C)n3nc(-c4ccccc4)cc3c2=O)C1 (stereo not given)	?	4.5%	14.6µM*	11.8	3.9%	1.9%
CCC(C)c1ccc(S(=O)(=O)N2CCN(C(=O)COc3ccc4c(C)cc(=O)oc4c3)CC2)cc1 (stereo not given)	14.6µM*	-15.8%	?	-13.4	2.2%	-4.3%
FB(F)F	nt	nt	nt	nt	6.5%	nt
Cc1onc(-c2ccccc2)c1C(=O)Nc1nc(-c2ccc(F)c(F)c2)cs1	25.9µM*	?	?	10.9	-2.1%	-48.8%
O=S(=O)(c1ccccc1)N1CCN=C1SCc1ccccc1Cl	?	-17.4%	?	20.2	0.0%	0.6%
COC(=O)c1cc(=O)n(Cc2ccco2)c(=Nc2ccc(F)c(Cl)c2)s1	13µM*	12.6µM*	16.4µM*	-105.4*	9.8%	-98.2%
Cc1ccc(NC(=O)c2cc3c(=O)n(Cc4ccco4)ccc3nc2C)cc1C	?	?	25.9µM*	nt	8.4%	-16.9%
COc1ccc(C(=O)c2cn(CC(=O)Nc3ccc4c(c3)OCCO4)c3ccc(OC)cc3c2=O)cc1	?	1.5%	20.6µM*	nt	nt	2.0%
CCN(CC(=O)Nc1ccc2c(c1)OCCO2)CC(=O)Nc1ccc(C)c([N+](=O)[O-])c1	?	18.3%	?	-0.1	6.0%	-0.9%
O=[N+]([O-])c1cccc(-c2n[nH]c(=S)n2-c2ccc(Br)cc2)c1	?	1.9%	-18.0%	-4.9	6.2%	-4.6%
CCOc1ccccc1CNC(=O)C1CCN(S(=O)(=O)c2c(C)noc2/C=C/c2ccc(C)cc2)CC1	-27.7%	?	?	nt	1.8%	-16.5%
COc1cn(CC(=O)Nc2cccc(C)c2)c(CN2CCCCC2)cc1=O	-14.5%	15.5%	-6.0%	nt	-4.4%	7.2%
O=C(c1ccc(CS(=O)(=O)c2ccc(Br)cc2)o1)N1CCN(c2ccc(F)cc2)CC1	23.1µM*	4.3%	?	-8.0	6.1%	-4.1%
Cc1ccc2c(c1)CN(C(=O)CC(c1ccccc1)c1ccco1)CC(C)O2 (stereo not given)	?	nt	0.2%[9.04 µM]	nt	nt	nt
CCCN1CCN(c2cc3c(cc2F)c(=O)c(S(=O)(=O)c2ccc(Cl)cc2)cn3C)CC1	23.1µM*	-20.4%	?	nt	0.0%	-20.3%
CCc1ccc(-n2c(CSc3nnnn3-c3ccccc3)nc3ccccc3c2=O)cc1	18.4µM*	?	?	4.3	2.8%	8.3%
CCCCn1nnnc1C(c1ccccc1)N1CCN(c2ccccc2)CC1 (stereo not given)	?	nt	?	-12.2	nt	nt
Cc1cc2c(cc1C)-c1c(ssc1=Nc1ccc(S(N)(=O)=O)cc1)C(C)(C)N2	16.4µM*	?	?	15.4	9.9%	-43.7%
COC(=O)[C@]12CCCCC=C1N(Cc1ccccc1)C(=O)[C@H](CC(=O)NCC1CCCCC1)C2	?	nt	16.4µM*	-7.7	nt	nt
O=C(CCN1C(=O)/C(=C/c2ccccc2F)SC1=S)N[C@@H](CO)Cc1ccccc1	16.4µM*	?	?	-99.3*	0.7%	-12.8%
SMILES	TDP1 cell noCPT	TGFb SMAD3 inh	TDP1 cell CPT	IL-1B inflam inh	TDP1 block	HepG2 tox
CCOc1ccc(NC(=O)N2CCN(Cc3cc(=O)n4nc(-c5ccc(OC)cc5)sc4n3)CC2)cc1	-19.5%	0.0%	-2.1%	nt	-2.7%	4.0%
CCOCC(=O)Nc1ccc(-c2cn3cccnc3n2)cc1	-27.2%	0.9%	14.6µM*	24.7	0.0%	-8.0%
CSCCC(C(=O)Nc1c(C)cccc1C)n1c(-c2cnc(C)cn2)nc2ccccc21 (stereo not given)	16.4µM*	nt	?	-11.9	nt	nt
COc1ccc(N(CC(=O)N2CCN(c3ccccc3)CC2)S(=O)(=O)c2c(C)noc2C)cc1	?	1.8%	?	-14.0	3.7%	-9.9%
CC(C)c1ccc(NC(=O)CSc2ncccc2C(=O)Oc2cccc([N+](=O)[O-])c2)cc1	?	-6.1%	?	5.9	-2.6%	-14.2%
COc1ccc(OC)c(C2=CC(=O)C[C@H](c3ccc4c(c3)OCO4)C2)c1	10.3µM*	-19.0%	7.31µM*	6.0	4.2%	-18.4%
Cc1occc1C(=O)Nc1sc2c(c1C(N)=O)CCCCC2	?	3.6%	?	21.7	2.2%	-5.4%
Oc1ccc(/C=N/N=C/c2ccc(O)c(O)c2)cc1O	18.4µM*	-4.8%	?	51.0	nt	-34.5%
CCCCNC(=O)c1nc(C2CCN(S(=O)(=O)c3c(OC)cccc3OC)CC2)oc1-c1ccccc1	9.2µM*	nt	11.6µM*	-18.7	nt	nt
CCC(=O)Nc1ccc2c(c1)nc(CN1CCCCC1)n2C	9.0%	-5.9%	-9.1%	-17.2	-2.5%	-7.0%
Cc1c(NC(=O)COC(=O)/C=C/c2ccc(Cl)cc2)c(=O)n(-c2ccccc2)n1C	-19.0%	?	-2.2%	-21.5	4.6%	0.0%
Cc1ncc(CO)c(/C=N/NC(=S)Nc2ccc(F)cc2)c1O	10.3µM*	-14.7%	16.4µM*	50.0	8.5%	-28.1%
Cc1nc(-c2ccc(OCC(C)C)c(C#N)c2)sc1C(=O)O	-24.6%	nt	-16.4%	nt	nt	nt
Nc1c(C(=O)Nc2cccc(F)c2)c2ccccn2c1C(=O)c1ccccc1	-21.4%	14.5%	-15.8%	nt	0.0%	0.1%
Cc1csc(NC(=O)CSc2nnc3c4ccccc4nc(C(C)(C)C)n23)n1	5.8µM*	?	4.61µM*	30.0	5.2%	-52.4%
COc1ccc(-n2nc(C(=O)NCC(=O)N3CCC(C(N)=O)CC3)c3ccccc3c2=O)cc1	-0.8%	4.6%	3.1%	13.0	2.1%	-8.2%
C=C1CCN([C@H](C(=O)OCc2cccc(C)c2)C(C)C)S(=O)(=O)c2ccccc21	14.6µM*	-2.5%	?	14.7	nt	-19.7%
